The campaign covered roughly 220,000 compounds. About 16,000 (7.3%) were called active. Not shown: some 25% with an inconclusive outcome. The sample holds actives, similar compounds and a random draw of the others, so the mix is not that of the screen. The call rests on the fitted dose curve; in most records, active means well fitted inhibition curve with a large enough effect (not every such curve was filed as active); inconclusive means small, poorly fitted or top-dose-only effect, or another doubt; inactive means no such curve, though single readings can be large or run the other way.
Each compound was assayed against Aldehyde dehydrogenase 1A1 (Homo sapiens) (UniProt P00352) (assay: qHTS Assay for Inhibitors of Aldehyde Dehydrogenase 1 (ALDH1A1)). Settings: Purified ALDH1A1, NADH fluorescence, propionaldehyde substrate; series mostly up to 75.3 µM; activity, negative = inhibition: at the top concentration.
Sequence of Aldehyde dehydrogenase 1A1 (Homo sapiens) (P00352 whole entry, looked up): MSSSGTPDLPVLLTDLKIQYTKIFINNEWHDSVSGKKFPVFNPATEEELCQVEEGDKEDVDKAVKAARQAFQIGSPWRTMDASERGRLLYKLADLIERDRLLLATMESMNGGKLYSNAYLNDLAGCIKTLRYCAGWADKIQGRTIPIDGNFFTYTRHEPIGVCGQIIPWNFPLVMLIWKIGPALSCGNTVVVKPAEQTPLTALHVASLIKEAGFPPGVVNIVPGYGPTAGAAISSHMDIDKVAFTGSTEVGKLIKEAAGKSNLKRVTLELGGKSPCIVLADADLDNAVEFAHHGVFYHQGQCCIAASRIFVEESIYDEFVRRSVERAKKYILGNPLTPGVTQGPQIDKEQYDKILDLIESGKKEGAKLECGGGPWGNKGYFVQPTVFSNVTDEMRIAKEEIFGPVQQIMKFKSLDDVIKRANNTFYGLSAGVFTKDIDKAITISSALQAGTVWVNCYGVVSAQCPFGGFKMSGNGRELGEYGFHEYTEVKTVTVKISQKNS
Potency means the concentration at half of the fitted maximal effect.
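Wherever activity, negative = inhibition is given: plate controls were no enzyme wells and a reference inhibitor.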

Row | SMILES | activity, negative = inhibition | Potency
1 | COC(=O)c1ccc2c(=O)n(CC3CCCO3)c(=S)[nH]c2c1 (stereo not drawn) |  | 1.78 µM (active)
2 | CCC(C(=O)OCC(=O)Nc1ccc(C(=O)Nc2ccc(OC)cc2)cc1)c1ccccc1 (stereo not drawn) | 3.04% (inactive) | 
3 | CCOC(=O)N1CCN(CC(=O)Nc2ccc(F)cc2)CC1 | -2.18% (inactive) | 
4 | CC(C)(C)OC(=O)N1CCC(NC(=O)c2[nH]cnc2C(=O)N[C@@H](Cc2ccccc2)C(=O)OCc2ccccc2)CC1 | -3.65% (inactive) | 
5 | c1ccc(CSc2nnc(-c3ccco3)c(-c3ccco3)n2)cc1 |  | 2.82 µM (active)
6 | CC(C)(C)n1cnnc1Sc1ccc([N+](=O)[O-])cn1 | -1.38% (inactive) | 
7 | CCCc1nc2sc3c(c2c(=O)n1NC(=O)CCCl)CCCC3 |  | 14.1 µM (active)
8 | O=C1CC(N2CCN(c3ccc(F)cc3)CC2)C(=O)N1c1ccccc1 (stereo not drawn) | -3.2% (inactive) | 
9 | Cc1ccccc1C(=O)OC1OC(=O)C(Cl)=C1Nc1ccccc1 (stereo not drawn) | -17.1% (inactive) | 
10 | O=C(COC(=O)Cc1ccc(F)cc1)Nc1cc(S(=O)(=O)N2CCOCC2)ccc1N1CCCC1 | 8.34% (inactive) | 
11 | CCCc1cc(-c2n[nH]c(=S)n2CC)c2ccccc2n1 | -0.903% (inactive) | 
12 | Cc1cc(C(=O)COC(=O)CNC(=O)c2ccc(F)cc2)c(C)n1Cc1ccco1 | -8.91% (inactive) | 
13 | CCOc1ccc(S(=O)(=O)NCCSc2ccccc2)cc1 |  | 6.31 µM (active)
14 | CCOc1ccc(NC(=O)NNC(=O)c2ccc(Cl)cc2Cl)cc1 | 3.26% (inactive) | 
15 | O=C(NCc1ccc2c(c1)OCO2)c1ccc(Cl)s1 | 11.5% (inactive) | 
16 | CCCCc1ccc(S(N)(=O)=O)cc1 | -5.42% (inactive) | 
17 | c1ccc(CN=C2Nc3ccccc3CS2)nc1 | 0.764% (inactive) | 
18 | CC(C)(C)n1ncc2c(=O)n(Cc3ccc(Cl)cc3)cnc21 | 10.7% (inactive) | 
19 | CCOC(=O)N1CCN(CCC(=O)Nc2cc(OC)ccc2OC)CC1 | -8.02% (inactive) | 
20 | CN(C)c1ccc(C(=S)N2CCN(C(=S)Nc3ccc(Cl)cc3)CC2)cc1 | 5.85% (inactive) | 

Row | SMILES | activity, negative = inhibition | Potency
21 | CC(C)(C)NC(=O)c1ccc(Cn2cc(C(F)(F)F)ccc2=O)cc1 | 1.97% (inactive) | 
22 | O=C1CCN(C(=S)NCCc2ccccc2)CC1 | 0.459% (inactive) | 
23 | COC(=O)c1ccc(NC(=O)CSc2nnc(-c3ccncc3)n2C)cc1 | -10.8% (inactive) | 
24 | O=C(c1ccc(Cl)cc1)c1ccc(OCC(O)CN2CCCCC2)cc1 (stereo not drawn) | 7.65% (inactive) | 
25 | CN(C)S(=O)(=O)c1cc(NC(=O)CN2C(=O)NC3(CCCc4ccccc43)C2=O)ccc1Cl (stereo not drawn) |  | 12.6 µM (active)
26 | COc1ccc(/C=C/CN2CCN(Cc3ccc(C)cc3)C(CCO)C2)cc1 (stereo not drawn) | -1.88% (inactive) | 
27 | CCOC(=O)NC(=O)/C(C#N)=C\c1ccccc1 |  | 7.08 µM (active)
28 | CC1CCN(C(=S)c2cccc(O)c2)CC1 |  | 31.6 µM (active)
29 | CCC(C)NC(=O)C1c2ccccc2Oc2ccccc21 (stereo not drawn) | 7.74% (inactive) | 
30 | CC(C)(C)C(=O)/C(C#N)=C/c1ccc(O)cc1 |  | 1.58 µM (active)
31 | CCOC(=O)C1C(c2ccc(Cl)cc2)NC(=S)NC1(O)C(F)(F)F (stereo not drawn) |  | 7.94 µM (active)
32 | O=S(=O)(NCCc1ccc(F)cc1)c1cccc2cccnc12 | -5.69% (inactive) | 
33 | Cc1ccc(C(=O)OC2CCCN(C)C2)cc1 (stereo not drawn) | 7.18% (inactive) | 
34 | Nc1ccc(OCC(O)C[n+]2ccc(CCS(=O)(=O)[O-])cc2)cc1 (stereo not drawn) | -10% (inactive) | 
35 | Cc1cc(/C=N/NC(N)=O)c(C)n1C1CCCCC1 | -3.75% (inactive) | 
36 | O=c1c(O)c(Br)ccc2c(Br)c(O)c(O)c(O)c12 |  | 8.91 µM (active)
37 | NC(=S)N/N=C/c1ccc([N+](=O)[O-])cc1 | -3.14% (inactive) | 
38 | COc1cccc(NC(=O)C(Sc2nnnn2C)c2ccccc2)c1 (stereo not drawn) | 5.1% (inactive) | 
39 | CC1(C)CC(=O)CC2(C1)NCC(c1ccccc1Cl)c1c2[nH]c2ccccc12 (stereo not drawn) | -4.55% (inactive) | 
40 | N#Cc1c(N)sc2c1CCN(C(=O)OCc1ccccc1)C2 |  | 10 µM (active)

Row | SMILES | activity, negative = inhibition | Potency
41 | CCCCN1C(=S)NC[C@@H]1C(C)CC (stereo partly drawn) | 6.56% (inactive) | 
42 | O=C(CCCOc1ccc(Cl)cc1Cl)NNC(=O)C1CCC1 | 1.22% (inactive) | 
43 | c1cncc(-c2nc(N3CCNCC3)c3ccccc3n2)c1 | -3.04% (inactive) | 
44 | COc1ccc(-n2nnnc2SCc2nc(N)nc(N3CCOCC3)n2)cc1 | 17.4% (inactive) | 
45 | Cc1ccc(O)c(CNc2nc3ccccc3n2C)c1 | -3.88% (inactive) | 
46 | NC(=O)COC(=O)/C=C/c1ccc2ccccc2n1 | -2.07% (inactive) | 
47 | CCOc1cccc(/C=N/NC(=S)NCCN2CCOCC2)c1O | -10.2% (inactive) | 
48 | Cc1ccc(Cl)c(NC(=O)CN(C)CC(=O)Nc2ccc(F)c(F)c2F)c1Cl | 8.7% (inactive) | 
49 | OC[C@H]1O[C@@H](n2cnc3c(N[C@H]4CC5CCC4C5)ncnc32)[C@H](O)[C@@H]1O (stereo partly drawn) | 6.91% (inactive) | 
50 | O=C(CSC(=S)N1CCCCC1)c1c(F)cccc1F |  | 12.6 µM (active)
51 | CNc1nc(Nc2ccc(C)c(Cl)c2)nc(N)c1[N+](=O)[O-] | 3.68% (inactive) | 
52 | Cc1cc(C)n2nc(SCC(N)=O)nc2n1 | 10.8% (inactive) | 
53 | Cc1cc(C)cc(NC(=O)N2CCCCCCC2)c1 | -1.68% (inactive) | 
54 | CCOC(=O)C1=NO[C@@]2(C=C(Br)C(=O)[C@H]3O[C@H]32)C1 | -3.87% (inactive) | 
55 | CCCNC(=O)CN(Cc1ccccc1F)S(=O)(=O)c1ccc(C)cc1 | -8.44% (inactive) | 
56 | COc1ccc(N2C(=O)/C(=C\c3ccco3)N=C2SCC(N)=O)cc1Cl | -13.6% (inactive) | 
57 | O=c1[nH][nH]c(=O)c2cc(N3CCCC3)ccc12 | -1.14% (inactive) | 
58 | Cc1cccc(NC(=S)NCCN(C2CCCCC2)C2CCCC2)c1 | 2.22% (inactive) | 
